# Screening data as filed in PubChem BioAssay.
# The list is not random: actives were taken first. Their share in the collection is about 5.4%.
# CtBP-E1A inh = blocks the CtBP interaction with E1A; AlphaScreen GST-E1A/His-CtBP binding, 1536-well; stronger effect = lower value; activity change, % (no concentration beside the values); actives 0.49% (n = 340,000); in the data active = activity change below about -65%; inconclusive = mostly about -30% to -63%; note: % is set by controls: 0 for no effect and ±100 for the full control effect
#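 In 5 uL wells, 23 nL compound meets equimolar GST-E1A and His-CtBP (5X stock 125 nM each) for 2 h, 37 °C. Beads (5X, 50 ug/mL) then 1 h, 37 °C, dark.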
# Six1-Eya2 inh = inhibitors of human Six1/Eya2 interaction; Q15475+O00167; AlphaScreen GST-Six1/His-Eya2 binding, biochemical; stronger effect = lower value; activity change, % (test concentration not listed); actives 0.56% (n = 360,000); AID 651725; in the data active = activity change below about -65%; inconclusive = mostly about -30% to -63%; note: % is set by controls: 0 for no effect and ±100 for the full control effect
#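 Six1/Eya2 binding was read as AlphaScreen signal after compounds were pinned into GST-Six1 plus His-tagged Eya2 (5X stock 250/500 nM) in pH 8.0 Tris/NaCl/TCEP buffer, beads added, then incubated 1 h, 37 C, dark.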
# Gal4-VP16 FLuc = Gal4-VP16 reporter inhibition counter-screen; Drosophila S2 Gal4-VP16 UAS-luciferase, luminescence, 20 h; Potency, µM (highest dose often 53.6 µM), for inactives: at the top dose activity, negative = inhibition, usual class: inhibitors; actives 3.5% (n = 310,000);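 note: Gal4-VP16 expression switched on by copper sulfate through the metallothionein promoter; potency is the fitted concentration of half-maximal effect; % is set by controls: 0 for no effect and ±100 for the full control effect; nearly all actives have a fitted effect of over 50% in size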
# RORg inh = ROR gamma (mouse) transcription inhibition; P51450; Drosophila S2 Gal4-RORgamma UAS-luciferase reporter, 20 h; Potency, µM (series often up to 53.6 µM), for the others: at the highest dose activity change, negative = inhibition, most hits filed as inhibitors; actives 5.4% (n = 310,000); AID 2551; note: potency is the fitted concentration of half-maximal effect; % is set by controls: 0 for no effect and ±100 for the full control effect; nearly all actives have a fitted effect of over 60% in size
# Target sequence (P51450 whole entry, looked up, the tested form may be a part): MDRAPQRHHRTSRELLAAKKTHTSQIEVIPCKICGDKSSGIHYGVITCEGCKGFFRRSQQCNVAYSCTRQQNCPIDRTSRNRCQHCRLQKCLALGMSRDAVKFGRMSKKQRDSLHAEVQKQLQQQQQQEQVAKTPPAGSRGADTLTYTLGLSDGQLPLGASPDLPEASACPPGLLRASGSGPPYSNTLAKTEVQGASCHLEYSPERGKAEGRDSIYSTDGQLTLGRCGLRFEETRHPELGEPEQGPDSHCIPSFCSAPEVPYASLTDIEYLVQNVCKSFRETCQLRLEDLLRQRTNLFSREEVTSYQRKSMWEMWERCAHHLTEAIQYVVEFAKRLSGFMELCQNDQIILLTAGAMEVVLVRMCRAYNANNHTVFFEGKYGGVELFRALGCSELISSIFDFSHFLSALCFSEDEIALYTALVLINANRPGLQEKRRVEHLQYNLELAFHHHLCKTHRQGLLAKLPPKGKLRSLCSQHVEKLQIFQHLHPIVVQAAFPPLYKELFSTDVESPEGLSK
#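 ROR gamma transcriptional activity was tracked as Gal4-UAS luciferase output in stably transfected Drosophila Schneider cells, with compound added 1 hr before 700 uM copper sulfate induction and a 20 hr ambient-temperature incubation.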
# p53 reactivation = mutant p53 re-activation in reporter cells; Potency, µM (top dose mostly 92.2 µM), without a hit: top-dose activity change, positive = activation, most hits filed as activators; AID 504706; H1299 p53-A138V BP100-luciferase reporter, luminescence, 24 h; actives 0.063% (n = 320,000); note: potency is the fitted concentration of half-maximal effect; % of control where 0% means no effect; nearly all actives have a fitted effect of over 45% in size
#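 H1299 (p53-null), stable ts p53-A138V + BP100-Luc; 1000 cells/well, Opti-MEM/10% FBS; cpd 4 pt, 1:5; 24 h, 37 deg C, 5% CO2; detection reagent 10 min RT; luminescence.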
# Active calls of the source: *; ? = inconclusive; . = no result shown; [ ] = dose if it differs, or a comment. Unless noted, calls come from the whole dose curve; as a rule, active = well fitted curve in the direction sought with a large enough effect; inconclusive = small, poorly fitted or top-dose-only effect, or another doubt; inactive = no such curve, though single readings can be large; an effect the other way counts as inactive or inconclusive.
SMILES,CtBP-E1A inh,Six1-Eya2 inh,Gal4-VP16 FLuc,RORg inh,p53 reactivation
C/C(=N\N=C(/N)c1nonc1N)c1ccc2c(c1)OCO2,.,-11,-25%,-7%,?
CC(C)c1ccc(NC(=S)N2CCN(C)CC2)cc1,0,1,-1%,-30%,?
CNCCCNC(=O)c1ccc(/C=N/O)nc1,?,-69*,4%,-1%,-4%
CN1CCC(=O)N(C(CSc2ccc(Br)cc2)Cc2ccccc2)CC1 (stereo unspecified),.,.,2%,22%,.
COc1ccc(CCN2CC(C(=O)NCCc3ccccc3C)CCC2=O)cc1 (stereo unspecified),-2,-7,7%,3%,-1%
O=C(COc1ccccc1)NNC(=S)NC(=O)c1ccccc1,1,3,11µM*,6.3µM*,2%
COc1ccc(-n2cnc(=S)[nH]c2=S)cc1,-1,2,.,.,.
CN1CCN(C(=S)NC(=O)c2ccc(Br)cc2)CC1,4,1,1.1µM*,0.89µM*,8%
Cc1onc(-c2ccccc2Cl)c1C(=O)N(C)C1CCCCC1,0,19,2.5µM*,-14%,-5%
S=C(Nc1ccccc1)Nc1ccc(Br)cn1,-6,5,5.6µM*,0.89µM*,3%
Cc1cc(C)n(CC(=O)N/N=C/c2cc([N+](=O)[O-])ccc2O)n1,-91*,-88*,2.8µM*,2.8µM*,?
CCC1(c2ccc(F)cc2)NC(=O)N(CC(=O)NCc2ccccc2Cl)C1=O (stereo unspecified),.,1,4%,20%,-1%
Cc1noc(C)c1-c1ccc2ncnc(NCc3ccccc3F)c2c1,.,.,11µM*,-9%,.
Nc1nnc(CC(=O)N/N=C\c2cc([N+](=O)[O-])ccc2O)s1,-91*,-92*,-18%,-13%,?
FC(F)(F)c1ccccc1-n1c(CN2CCCCC2)n[nH]c1=S,-14,1,-26%,11µM*,4%
Nc1ccc(CN2CCOCC2)cc1,4,3,-9%,-12%,0%
CC1CCN(S(=O)(=O)c2ccc(C(=O)Nc3nnc(-c4ccncc4)o3)cc2)CC1,-26,-5,4µM*,1.1µM*,6%
CC(=O)NC(=S)Nc1ccc(NC(=O)c2cccs2)cc1,6,6,29%,44%,?
C=C(C)CNC(=S)N/N=C/C1=CCC2CC1C2(C)C (stereo unspecified),4,-1,1.6µM*,0.79µM*,31%
CCn1cc(C(=O)O)c(=O)c2cnc(N3CCN(C(=S)NC(=O)c4ccc(OC)cc4)CC3)nc21,5,0,-7%,-12%,1%
COc1ccc(C(=O)CSc2nnc(-c3cccnc3)n2Cc2ccco2)cc1,1,-4,0%,7%,-21%
CC(=O)Nc1nnc(-c2ccc(Cl)s2)o1,-26,-2,5.6µM*,3.5µM*,1%
COc1cccc(/C=C2\CCc3ccccc3C2=O)c1,.,-1,11µM*,11µM*,?
Cn1c(O)c(N=NC(=O)c2ccccc2O)c2ccccc21,.,-14,-25%,-41%,?
CCCNC(=O)OC[C@H]1O[C@@H](CCO/N=C2/C[C@@H](O)[C@@H](O)[C@@H]3[C@@H]4C(=O)N(CC)C(=O)[C@H]4CC[C@@H]23)C=C[C@@H]1Oc1ccc(OC)cc1,.,.,-4%[10 µM],-1%[10 µM],.
SMILES,CtBP-E1A inh,Six1-Eya2 inh,Gal4-VP16 FLuc,RORg inh,p53 reactivation
COCCNC(=O)C1(C)CCCN(C(=O)c2ccc(F)c(Cl)c2)C1 (stereo unspecified),2,5,.,.,.
S=C(NCC1CCCO1)Nc1cccc2ccccc12 (stereo unspecified),0,3,?,7.1µM*,0%
COc1ccc(CN(C)C(=O)COC(=O)c2cc([N+](=O)[O-])ccc2N2CCCC2)c(OC)c1OC,.,-20,.,.,-7%
OCCCNc1ncnc2scc(-c3ccc(Cl)cc3)c12,-1,-8,7%,?,-4%
CCN(CC)CCNCc1ccc(-c2ccc(Cl)cc2)o1,7,-3,0%,7.9µM*,-5%
CC(C)(C)N1C(=O)c2ccc(C(=O)Nc3nccs3)cc2C1=O,-1,7,?,7.1µM*,?
CN1CCN(C(=S)NC(=O)/C=C/c2ccccc2)CC1,4,2,?,11µM*,7%
CN(CC(=O)Nc1ccc(OC(F)(F)F)cc1)C(=O)/C=C/c1cc2c(cc1[N+](=O)[O-])OCO2,-9,-4,.,.,-8%
CCCCc1ccc(NC(=O)COc2ccc(C(=O)Nc3ccccc3OC)cc2)cc1,.,.,-25%,-17%,11%
Cn1c(CSc2nc3ccccc3s2)n[nH]c1=S,-1,-1,-6%[0.365 µM],?,-10%
O=C1c2cccc3c2[C@@H](CCC3)CN1[C@@H]1CN2CCC1CC2,.,.,-20%,0%,.
Nc1nc2ccc([N+](=O)[O-])c(N)c2s1,-72*,?,3%,27%,6%
CCN1C(=O)[C@H]2[C@H]3[C@H](O)[C@H](O)C/C(=N/OC[C@@H](O)COCc4ccco4)[C@@H]3CC[C@@H]2C1=O,.,.,-6%[10 µM],8%[10 µM],.
CCCCC(=O)NC(c1ccc(OC)c(OC)c1)c1c(O)ccc2ccccc12 (stereo unspecified),-13,-6,0%,14%,-6%
C=CCN(CC=C)S(=O)(=O)c1ccc(NC(=S)NC(=O)C2CC2)cc1,-20,-16,?,11µM*,6%
O=C(COC(=O)c1ccccc1SCC(=O)N1CCCC1)NCc1ccccc1,0,12,.,.,11%
CCOC(=O)c1sc2nc(C)nc(N3CCN(S(=O)(=O)c4ccccc4)CC3)c2c1C,11,4,.,.,-1%
CCOc1cc(C2NC(=O)NC(C)=C2C(=O)OCc2ccccc2)ccc1O (stereo unspecified),6,-69*,8%,-11%[10 µM],-8%
CCOc1ccc(N(C(=O)c2snc(C(N)=O)c2N)C(C(=O)NC2CCCC2)c2ccncc2)cc1 (stereo unspecified),3,7,4%,14%,-1%
Cc1cc(C)nc(N/N=C/c2ccco2)n1,8,-3,14%,23%,10%
Cc1cccc(/C(N)=N/OC(=O)c2cccc3ccccc23)c1,.,.,5.6µM*,1.1µM*,8%
CC12CCC(C/C1=N\N=C1\NC(=O)/C(=C\c3cccc(Br)c3)S1)C2(C)C (stereo unspecified),-7,-27,11µM*,10µM*,3%
O=C(NCCc1ccc(Cl)cc1)c1cc(-c2ccccn2)nc2ccccc12,1,0,?,11µM*,-5%
